In PubChem BioAssay AID1159580 (chemical genetic matrix, 2015):
Among all 5,500 compounds or so, about 2,000 (36%) were called active. Roughly 18% stayed inconclusive and do not appear here. Rule as the data show it: active = normalized growth mostly below about 0.91 (no sharp cut-off); inconclusive = no clear call, values can overlap the other calls; inactive = mostly above about 0.92. The list shows a part of the results.

Test: chemical genetic growth profiling, strain panel (AID 1159580);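 also: tested at 20 µM; growth read once vehicle control cultures reached saturation at 30 °C; 1 = growth at the plate median or of vehicle wells; lower values mean less growth of the strain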
Conditions: growth OD

Measured: normalized growth

CCN(CC)C(=O)N1CCN(C)CC1
inactive: S. cerevisiae deletion strains, locus YJR075W, strain HOC1, hits give low values 1.03 | S. cerevisiae deletion strains, locus YKL009W, strain mrt4, hits give low values 0.989 | S. cerevisiae deletion strains, locus YKL068W, hits give low values 1 | S. cerevisiae deletion strains, locus YKL085W, strain MDH1 (second series), hits give low values 1.04 | S. cerevisiae deletion strains, locus YKL085W, strain MDH1, hits give low values 1.04 | S. cerevisiae deletion strains, locus YKL160W, strain elf1, hits give low values 0.975 | S. cerevisiae deletion strains, locus YKR001C, strain vps1, hits give low values 1.01 | S. cerevisiae deletion strains, locus YKR026C, strain gcn3, hits give low values 0.965 | S. cerevisiae deletion strains, locus YKR091W, strain srl3, hits give low values 0.949 | S. cerevisiae deletion strains, locus YLL001W, strain dnm1, hits give low values 0.997 | S. cerevisiae deletion strains, locus YLL026W, hits give low values 0.974 | S. cerevisiae deletion strains, locus YLL041C, strain sdh2, hits give low values 0.994 | S. cerevisiae deletion strains, locus YLR027C, strain aat2, hits give low values 0.964 | S. cerevisiae deletion strains, locus YLR039C, strain RIC1, hits give low values 0.975 | S. cerevisiae deletion strains, locus YLR058C, strain SHM2, hits give low values 1.02 | S. cerevisiae deletion strains, locus YLR102C, strain apc9, hits give low values 0.993 | S. cerevisiae deletion strains, locus YLR113W, strain HOG1, hits give low values 1 | S. cerevisiae deletion strains, locus YLR221C, strain rsa3, hits give low values 0.963 | S. cerevisiae deletion strains, locus YLR258W, strain gsy2, hits give low values 0.981 | S. cerevisiae deletion strains, locus YLR262C, strain YPT6 (second series), hits give low values 0.967 | S. cerevisiae deletion strains, locus YLR262C, strain YPT6, hits give low values 0.976 | S. cerevisiae deletion strains, locus YLR268W, strain sec22, hits give low values 1.01 | S. cerevisiae deletion strains, locus YLR320W, strain mms22, hits give low values 0.974 | S. cerevisiae deletion strains, locus YLR330W, strain CHS5, hits give low values 1.01 | S. cerevisiae deletion strains, locus YLR342W, strain FKS1 (second series), hits give low values 1.03 | S. cerevisiae deletion strains, locus YLR342W, strain FKS1, hits give low values 0.98 | S. cerevisiae deletion strains, locus YLR357W, strain rsc2, hits give low values 0.937 | S. cerevisiae deletion strains, locus YLR370C, strain arc18, hits give low values 0.97 | S. cerevisiae deletion strains, locus YLR371W, strain rom2, hits give low values 0.99 | S. cerevisiae deletion strains, locus YLR384C, strain iki3, hits give low values 0.989 | S. cerevisiae deletion strains, locus YLR418C, strain cdc73, hits give low values 0.947 | S. cerevisiae deletion strains, locus YML016C, strain PPZ1, hits give low values 1.01 | S. cerevisiae deletion strains, locus YML032C, strain rad52, hits give low values 0.995 | S. cerevisiae deletion strains, locus YML120C, strain ndi1, hits give low values 0.961 | S. cerevisiae deletion strains, locus YML124C, strain tub3, hits give low values 0.99 | S. cerevisiae deletion strains, locus YMR058W, strain fet3, hits give low values 0.979 | S. cerevisiae deletion strains, locus YMR078C, strain ctf18, hits give low values 0.993 | S. cerevisiae deletion strains, locus YMR125W, strain sto1, hits give low values 0.973 | S. cerevisiae deletion strains, locus YMR129W, hits give low values 0.964 | S. cerevisiae deletion strains, locus YMR205C, strain PFK2, hits give low values 0.97 | S. cerevisiae deletion strains, locus YMR223W, strain ubp8, hits give low values 0.993 | S. cerevisiae deletion strains, locus YMR231W, strain pep5, hits give low values 0.981 | S. cerevisiae deletion strains, locus YMR263W, strain SAP30, hits give low values 1.02 | S. cerevisiae deletion strains, locus YMR307W, strain GAS1, hits give low values 0.999 | S. cerevisiae deletion strains, locus YNL067W, strain RPL9B, hits give low values 1 | S. cerevisiae deletion strains, locus YNL071W, strain lat1, hits give low values 0.964 | S. cerevisiae deletion strains, locus YNL128W, strain TEP1, hits give low values 1.02 | S. cerevisiae deletion strains, locus YNL153C, strain GIM3, hits give low values 1.01 | S. cerevisiae deletion strains, locus YNL183C, strain NPR1, hits give low values 0.986 | S. cerevisiae deletion strains, locus YNL209W, strain ssb2, hits give low values 0.969 | S. cerevisiae deletion strains, locus YNL233W, strain BNI4, hits give low values 1.01 | S. cerevisiae deletion strains, locus YNL248C, strain rpa49, hits give low values 0.888 | S. cerevisiae deletion strains, locus YNL250W, strain rad50, hits give low values 1.01 | S. cerevisiae deletion strains, locus YNL271C, strain bni1, hits give low values 1 | S. cerevisiae deletion strains, locus YNL298W, strain CLA4, hits give low values 1.03 | S. cerevisiae deletion strains, locus YNL307C, strain MCK1, hits give low values 1 | S. cerevisiae deletion strains, locus YNL322C, strain KRE1 (second series), hits give low values 0.979 | S. cerevisiae deletion strains, locus YNR049C, strain mso1, hits give low values 0.942 | S. cerevisiae deletion strains, locus YNR052C, strain pop2, hits give low values 1 | S. cerevisiae deletion strains, locus YOL006C, strain TOP1, hits give low values 1.03 | S. cerevisiae deletion strains, locus YOL012C, strain htz1 0.747 | S. cerevisiae deletion strains, locus YOL147C, strain pex11, hits give low values 0.986 | S. cerevisiae deletion strains, locus YOR001W, strain rrp6, hits give low values 0.976 | S. cerevisiae deletion strains, locus YOR061W, strain CKA2, hits give low values 1.02 | S. cerevisiae deletion strains, locus YOR069W, strain VPS5, hits give low values 1.01 | S. cerevisiae deletion strains, locus YOR070C, strain gyp1, hits give low values 0.994 | S. cerevisiae deletion strains, locus YOR080W, strain dia2, hits give low values 0.985 | S. cerevisiae deletion strains, locus YOR083W, strain WHI5, hits give low values 0.995 | S. cerevisiae deletion strains, locus YOR106W, strain vam3, hits give low values 0.976 | S. cerevisiae deletion strains, locus YOR136W, strain idh2, hits give low values 0.991 | S. cerevisiae deletion strains, locus YOR144C, strain elg1, hits give low values 1 | S. cerevisiae deletion strains, locus YOR184W, strain ser1, hits give low values 1.02 | S. cerevisiae deletion strains, locus YOR231W, strain MKK1, hits give low values 1.02 | S. cerevisiae deletion strains, locus YOR265W, strain rbl2, hits give low values 0.989 | S. cerevisiae deletion strains, locus YOR270C, strain vph1, hits give low values 0.965 | S. cerevisiae deletion strains, locus YOR290C, strain snf2, hits give low values 0.966 | S. cerevisiae deletion strains, locus YOR316C, strain cot1, hits give low values 1 | S. cerevisiae deletion strains, locus YPL051W, strain arl3, hits give low values 1 | S. cerevisiae deletion strains, locus YPL078C, strain atp4, hits give low values 0.973 | S. cerevisiae deletion strains, locus YPL106C, strain sse1, hits give low values 0.898 | S. cerevisiae deletion strains, locus YPL240C, strain hsp82, hits give low values 0.974 | S. cerevisiae deletion strains, locus YPL241C, strain CIN2, hits give low values 1 | S. cerevisiae deletion strains, locus YPL256C, strain CLN2, hits give low values 1.04 | S. cerevisiae deletion strains, locus YPR119W, strain clb2, hits give low values 0.998 | S. cerevisiae deletion strains, locus YPR141C, strain kar3, hits give low values 0.981 | S. cerevisiae deletion strains, locus YPR163C, strain tif3, hits give low values 1 | S. cerevisiae deletion strains, locus YPR167C, strain met16, hits give low values 0.996 | S. cerevisiae deletion strains, strain wtn01, hits give low values 1.01 | S. cerevisiae strains, strain wild type, hits give low values 1.01
